Data: PubChem BioAssay (Tox21)
Inconclusive results are not listed. Activity calls are given as the source filed them. Unless noted, calls come from the whole dose curve; as a rule, active = well fitted curve in the direction sought with a large enough effect in the repeat runs; inconclusive = weak or mixed curves; inactive = no such curve, though single readings can be large; an effect the other way counts as inactive or inconclusive.

How the values were obtained:
[1] = A CellTox Green Cytotoxicity Assay to monitor cytotoxicity in HepG2 cells - 0 hour (AID 1224882); note: nearly all actives have a fitted effect of over 35% in size
Summary of the method: (§1)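 HepG2, 600 cells/well premixed w/ CellTox Green; 5 h settle, 37 C/5% CO2; pintool cpd add (DMSO); 37 C, 40 h; fluorescence read at 0, 8, 16, 24, 32, 40 h.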

[2] = A CellTox Green Cytotoxicity Assay to monitor cytotoxicity in HepG2 cells - 32 hour (AID 1224883); note: nearly all actives have a fitted effect of over 50% in size
Summary of the method: as §1

[3] = A CellTox Green Cytotoxicity Assay to monitor cytotoxicity in HEK293 cells - 8 hour (AID 1224884); note: nearly all actives have a fitted effect of over 35% in size
Summary of the method: (§2)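 Read-out: fluorescence of a cell-impermeant cyanine dye staining DNA of dead cells, proportional to cytotoxicity. HEK293, 600 cells/well with reagent, compound (23 nL DMSO) added after 5 h; reads at 0, 8, 16, 24, 32, 40 h.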

[4] = qHTS RealTime-Glo MT Cell Viability Assay in HepG2 cells - 16 hour (AID 1224885); note: nearly all actives have a fitted effect of over 50% in size
Summary of the method: (§3)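 Luminescence read-out: viable HepG2 cells reduce a prosubstrate to a NanoLuc substrate, giving a signal proportional to live cell number. Reads taken at 0, 8, 16, 24, 32 and 40 h of compound exposure at 37 C.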

[5] = A CellTox Green Cytotoxicity Assay to monitor cytotoxicity in HEK293 cells - 16 hour (AID 1224888); note: nearly all actives have a fitted effect of over 35% in size
Summary of the method: as §2

[6] = A CellTox Green Cytotoxicity Assay to monitor cytotoxicity in HepG2 cells - 8 hour (AID 1224890); note: nearly all actives have a fitted effect of over 45% in size
Summary of the method: as §1

[7] = qHTS assay to identify small molecule antagonists of the estrogen receptor alpha (ER-alpha) signaling pathway using the BG1 cell line in the presence of 0.1 nM 17-beta-estradiol - cell viability counter screen (AID 1259241); note: nearly all actives have a fitted effect of over 40% in size
Summary of the method: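 Following 5 days in phenol red-free medium with charcoal-stripped serum, VM7Luc4E2 cells received test compounds alongside 0.1 nM 17beta-estradiol (final) at 37C for 22 hr. Live cells were then quantified via protease-substrate fluorescence.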

[8] = qHTS assay to identify small molecule antagonists of the androgen receptor (AR) signaling pathway using the MDA cell line in the presence of 0.5 nM R1881 - cell viability counter screen (AID 1259242); note: nearly all actives have a fitted effect of over 45% in size
Summary of the method: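 Live-cell protease fluorescence, CellTiter-Fluor, 30 min at 37C. Cells: MDA-kb2, 3,000/well, preincubated 5 hr. Compounds plus 0.5 nM R1881 final, 16 hr, 37C, 0% CO2.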

[9] = target: Estrogen receptor (Homo sapiens) (UniProt P03372); assay: qHTS assay to identify small molecule antagonists of the estrogen receptor alpha (ER-alpha) signaling pathway using the BG1 cell line in the presence of 0.1 nM 17-beta-estradiol (AID 1259244); note: nearly all actives have a fitted effect of over 50% in size
Estrogen receptor (Homo sapiens), sequence (P03372 whole entry, looked up): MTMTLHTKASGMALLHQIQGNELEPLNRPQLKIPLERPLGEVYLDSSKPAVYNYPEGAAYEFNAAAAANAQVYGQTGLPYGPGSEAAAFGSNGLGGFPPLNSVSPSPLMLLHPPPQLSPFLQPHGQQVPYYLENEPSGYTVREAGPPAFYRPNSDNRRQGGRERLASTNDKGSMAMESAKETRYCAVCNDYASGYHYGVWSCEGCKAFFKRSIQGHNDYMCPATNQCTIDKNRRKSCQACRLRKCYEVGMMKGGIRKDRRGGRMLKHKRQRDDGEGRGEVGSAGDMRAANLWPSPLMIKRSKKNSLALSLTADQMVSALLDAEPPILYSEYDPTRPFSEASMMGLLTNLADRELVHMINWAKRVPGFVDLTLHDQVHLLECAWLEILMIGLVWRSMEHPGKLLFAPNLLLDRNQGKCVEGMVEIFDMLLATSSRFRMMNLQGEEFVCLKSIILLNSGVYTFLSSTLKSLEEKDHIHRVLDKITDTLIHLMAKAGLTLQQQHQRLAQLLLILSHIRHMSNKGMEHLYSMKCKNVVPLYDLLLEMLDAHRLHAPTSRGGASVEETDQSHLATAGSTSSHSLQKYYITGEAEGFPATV
Summary of the method: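 Luminescence after ONE-Glo (30 min, room temperature) measured ERE-luciferase activity in VM7Luc4E2 cells treated 22 h with compound and 0.1 nM final 17beta-estradiol as stimulator.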

[10] = qHTS assay to identify small molecule HDAC inhibitors (AID 1259364); note: potency is the fitted concentration of half-maximal effect;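 note: wild-type HCT-116 cells with endogenous class I/II HDAC activity; nearly all actives have a fitted effect of over 45% in size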; for activity change, negative = inhibition: top concentration of the series differs between compounds
Summary of the method: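 HCT-116 (wild type), 1,500 cells/well, overnight; compound 2 hr 37C 5% CO2; HDAC-Glo I/II reagent 30 min RT; luminescence readout.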

[11] = qHTS assay to identify small molecule agonists of the sonic hedgehog signaling (Shh) pathway - cell viability counter screen (AID 1259366); note: nearly all actives have a fitted effect of over 50% in size
Summary of the method: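 Compounds in DMSO were pin-transferred onto 3T3 Gli1-Luc cells that had settled 4hr; plates then stood 24hr at 37C and 5% CO2. One hour before the end, CellTiter-Fluor was added and fluorescence recorded.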

[12] = qHTS assay to identify small molecule antagonists of the sonic hedgehog signaling (Shh) pathway - cell viability counter screen (AID 1259367); note: nearly all actives have a fitted effect of over 55% in size
Summary of the method: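 Cytotoxicity was assessed in parallel with Shh reporter activity by measuring live-cell protease fluorescence (CellTiter-Fluor) in NIH/3T3 cells stably carrying Gli1-Luc, treated with compound under conditioned medium stimulation for 23 hr plus 1 hr reagent incubation.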

[13] = qHTS assay to identify small molecule agonists of the sonic hedgehog signaling (Shh) pathway (AID 1259368; calls by dose curve;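 note: NIH/3T3-derived 3T3Gli1-Luc cells carrying a stable Gli1-driven firefly luciferase reporter; series mostly up to about 92 µM; nearly all actives have a fitted effect of over 15% in size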)
Summary of the method: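 Read-out: firefly luciferase luminescence from a Gli1 response element reporter stably integrated in NIH/3T3-derived 3T3Gli1-Luc cells, measured 30 min at room temperature after reagent addition. Compound exposure lasted 24 hr at 37 C, 5% CO2.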

[14] = qHTS RealTime-Glo MT Cell Viability Assay in HEK293 cells - 24 hour (AID 1224886)
Summary of the method: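 Nonlytic real-time viability readout: viable cells convert prosubstrate to NanoLuc substrate, giving luminescence proportional to live cell number. HEK293, 600 cells/well, compound added after 5 h, continuous culture at 37 C.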

[15] = qHTS RealTime-Glo MT Cell Viability Assay in HEK293 cells - 8 hour (AID 1224887)
Summary of the method: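 Luminescence readout at each listed time point; HEK293, 600 cells/well, RealTime-Glo MT reagent added with cells; compounds pinned (23 nL in DMSO) after 5 h at 37 C; continuous culture at 37 C.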

[16] = qHTS RealTime-Glo MT Cell Viability Assay in HepG2 cells - 0 hour (AID 1224889); note: nearly all actives have a fitted effect of over 50% in size
Summary of the method: as §3

[17] = qHTS assay to identify small molecule phospholipidosis (PLD) inducers (AID 1259344; active = well fitted curve in the direction sought with a large enough effect; an effect the other way counts as inactive or inconclusive; note: potency is the fitted concentration of half-maximal effect)
Summary of the method: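 Cells (HepG2, 900 per well) attach for 4 h, receive LipidTOX Red and compound together, incubate 24 h at 37 C, are fixed 30 min with paraformaldehyde/Hoechst, then imaged at one site per well.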

[18] = qHTS assay to identify small molecule antagonists of the sonic hedgehog signaling (Shh) pathway (AID 1259369; calls by dose curve; note: nearly all actives have a fitted effect of over 45% in size; note: potency is the fitted concentration of half-maximal effect)
Summary of the method: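 Luminescence readout: firefly Luc under Gli1 response element in 3T3Gli1-Luc cells (NIH/3T3 clone). Antagonist mode, stimulation by conditioned medium; compound exposure 24hr at 37 C, 5% CO2.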

[19] = qHTS assay to identify small molecule HDAC inhibitors - cell viability counter screen (AID 1259365)
Summary of the method: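 HCT-116 wild-type, overnight attachment; 2hr drug exposure, 37C; CellTiter-Glo luminescent ATP readout after 30min RT.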
% is set by controls: 0 for no effect and ±100 for the full control effect.

CCCCOC(=O)C(C)Oc1ccc(Oc2ccc(C(F)(F)F)cn2)cc1 (stereo not drawn)
inactive: Potency [1] | Potency [2] | Potency [3] | outcome [4] | Potency [5] | Potency [6] | Potency [7] | Potency [8] | Potency [9] | Potency [10] | Potency [11] | Potency [12] | Potency [13]

CC(COc1ccccc1)NC(C)C(O)c1ccc(O)cc1 (stereo not drawn)
inactive: Potency [1] | Potency [2] | Potency [3] | Potency [14] | Potency [15] | Potency [5] | Potency [16] | Potency [6] | Potency [8] | Potency [9] | Potency [17] | Potency [10] | Potency [11] | Potency [12] | Potency [13] | Potency [18]

Cc1c(-c2cccnc2)c2ccccc2n1CCCCC(=O)O
inactive: Potency [1] | Potency [2] | Potency [3] | Potency [14] | Potency [15] | Potency [5] | Potency [16] | Potency [6] | Potency [7] | Potency [8] | Potency [10] | outcome [19] | Potency [11] | Potency [12] | Potency [13] | Potency [18]

C[C@]12CCC(=O)C=C1[C@@H]1C[C@@H]1[C@H]1[C@@H]3[C@@H]4C[C@@H]4[C@@]4(CCC(=O)O4)[C@@]3(C)CC[C@@H]12
inactive: Potency [1] | Potency [2] | Potency [3] | outcome [4] | Potency [15] | Potency [6] | Potency [7] | Potency [8] | Potency [10] | outcome [19] | Potency [11] | Potency [12] | Potency [13]
active: Potency [17] 11.2 µM

CC1=CC(=C(c2ccc(N)cc2)c2ccc(N)cc2)C=CC1=N
inactive: cytotoxicity [1] 0.461% [at 6.97 µM] | cytotoxicity increase [2] 0.891% [at 6.97 µM] | cytotoxicity increase [3] -4.58% [at 6.97 µM] | activity change, negative = cytotoxic [4] 0.128% [at 6.97 µM] | activity change, negative = cytotoxicity [15] -15.3% [at 6.97 µM] | activity change [5] -0.601% [at 6.97 µM, hits give high values] | activity change, negative = cytotoxicity [16] 9.14% [at 6.97 µM] | cytotoxicity increase [6] 1.46% [at 6.97 µM] | viability change, negative = cytotoxic [8] -23% [at 8.39 µM] | Potency [17] | activity change, negative = inhibition [10] -3.34% [at 8.39 µM] | activity change, negative = cytotoxicity [19] -17.7% [at 8.39 µM] | viability change, negative = cytotoxic [12] -16.1% [at 8.39 µM] | activity change [13] -2.79% [at 8.39 µM, hits give high values]

CS(C)=O
active: Potency [18] 68.6 µM
inactive: Potency [1] | Potency [2] | Potency [3] | outcome [4] | Potency [15] | Potency [5] | Potency [16] | Potency [6] | Potency [7] | Potency [8] | Potency [10] | outcome [19] | Potency [11] | Potency [12] | Potency [13]

COc1ccc(/C=C/c2cc(OC)cc(=O)o2)cc1
inactive: Potency [1] | Potency [2] | Potency [3] | outcome [4] | Potency [15] | Potency [5] | Potency [6] | Potency [7] | Potency [8] | Potency [9] | Potency [12]
active: Potency [10] 6.26 µM

CC(C)CC(C)(C)C
inactive: Potency [1] | Potency [2] | Potency [3] | outcome [4] | Potency [6] | Potency [7] | Potency [8] | Potency [9] | Potency [10] | Potency [11] | Potency [12] | Potency [13] | Potency [18]

O=C(OCCCCCOC(=O)c1ccccc1)c1ccccc1
inactive: Potency [1] | Potency [2] | Potency [3] | outcome [4] | Potency [5] | Potency [16] | Potency [6] | Potency [7] | Potency [8] | Potency [9] | Potency [10] | Potency [12] | Potency [13] | Potency [18]

C=CC(=O)NC(C)(C)C
inactive: Potency [1] | Potency [2] | Potency [3] | Potency [14] | Potency [15] | Potency [5] | Potency [16] | Potency [6] | Potency [8] | Potency [9] | Potency [10] | outcome [19] | Potency [11] | Potency [12] | Potency [18]
